Measurements: the supplement of paper PMC7366291
Counter-ions that a name gives are not always drawn.

tested on: Danio rerio Tg(wt1b:EGFP) embryo, pronephros; experiment: fraction of imaged embryos annotated as normal kidney; higher = less nephrotoxic; extreme values may be limits of the assay; settings: 25 µM; exposure: 24-48 hpf
Outline: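 Tricaine-anaesthetised Tg(wt1b:EGFP) zebrafish larvae were oriented dorsally in agarose-filled 96-well plates, and their pronephroi were recorded by widefield fluorescence at 470 nm in 10 z-slices. Before this, the dechorionated embryos had been exposed in 12-well plates to 25 μM compound in 0.5% DMSO and 5 mM HEPES-buffered E3 with 0.003% PTU, from 24 to 48 hpf at 28.5°C. Maximum projections were annotated manually for each embryo, and the read-out is the fraction per treatment classed as normal kidney.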

Compound | fraction of imaged embryos annotated as normal kidney
O=C1Cc2cc(CCN3CCN(c4nsc5ccccc45)CC3)c(Cl)cc2N1 [Ziprasidone  Hydrochloride] | 0.833
C[C@@H]1[C@H](O)[C@@H](C)/C=C/C=C/C=C/C=C/C=C/C=C/C=C/[C@H](O[C@@H]2O[C@H](C)[C@@H](O)[C@H](N)[C@@H]2O)C[C@@H]2O[C@](O)(C[C@@H](O)C[C@@H](O)[C@H](O)CC[C@@H](O)C[C@@H](O)CC(=O)O[C@H]1C)C[C@H](O)[C@H]2C(=O)O [Amphotericin B] | 0
C[N+](C)(C)CCCCCC[N+](C)(C)C [Hexamethonium dibromide dihydrate] | 0.667
NCCCC[C@H](N[C@@H](CCc1ccccc1)C(=O)O)C(=O)N1CCC[C@H]1C(=O)O [Lisinopril] | 0.833
CN(C)CC/C=C1/c2ccccc2COc2ccc(CC(=O)O)cc21 [Olopatadine hydrochloride] | 0.833
CC(C)NNC(=O)c1ccncc1 [Iproniazide phosphate] | 1
CC(C(=O)O)c1ccc(C(=O)c2ccccc2)s1 (stereo unspecified) [Tiaprofenic acid] | 0.667
O=c1oc2ccccc2c(O)c1Cc1c(O)c2ccccc2oc1=O [Dicumarol] | 0.9
COC(=O)CCc1ccc(OCC(O)CNC(C)C)cc1 (stereo unspecified) [Esmolol hydrochloride] | 0.75
Cc1cc(=O)n(-c2ccccc2)n1C [Antipyrine] | 0.667
CCCCC[C@H](O)/C=C/[C@H]1[C@H](O)CC(=O)[C@@H]1CCCCCCC(=O)O [Alprostadil] | 0.75
